This is a sample that favours compounds with a hit; in the whole collection about 3.7% have one here.
ClpP mod: qHTS Assay for Activators of ClpP | 340,000 tested, 1.9% active | AID 651965, 2013 | ATP-dependent Clp protease proteolytic subunit (Bacillus subtilis (strain 168)), P80244 | Potency, µM (series often up to 57.5 µM), for inactives: top-dose activity change, negative = active | purified B. subtilis ClpP, FRET peptide cleavage, 20 min; active means well fitted falling curve with a large enough effect; inconclusive means small, poorly fitted or top-dose-only effect; inactive means no such curve, though single readings can be large or run the other way; further: potency means the concentration at half of the fitted maximal effect; the source files actives as falling curves though it sought activators and does not explain the sign; nearly all actives have a fitted effect of over 65% in size
Target sequence (P80244 whole entry, looked up): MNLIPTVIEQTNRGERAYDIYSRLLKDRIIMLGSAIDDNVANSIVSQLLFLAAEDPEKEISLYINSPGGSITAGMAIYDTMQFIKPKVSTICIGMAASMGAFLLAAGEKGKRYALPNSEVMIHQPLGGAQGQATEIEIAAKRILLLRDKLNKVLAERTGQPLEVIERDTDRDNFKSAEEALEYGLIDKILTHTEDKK
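ClpP 10 microg/mL final, pH 8 Tris/KCl buffer with BSA, glycerol, Tween-20; compound pinned in; FRET-FV substrate; RT 20 min; Ex320/Em430; ΔFRET vs ADEP 5.8 microM, DMSO, no enzyme.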
Nrf2 ARE act: qHTS of Nrf2 Activators. AREc32 ARE-luciferase reporter (MCF7-derived line), luminescence, 24 h. Potency, µM (titrated, usually from 46.1 µM), inactives show at the highest dose activation, usual class: activators. 410,000 tested, 0.31% active; further: potency means the concentration at half of the fitted maximal effect; % of control where 0% means no effect; nearly all actives have a fitted effect of over 65% in size
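ARE activation measured as luciferase luminescence (Steady-Glo, 30 min RT) in AREc32_Fluc cells after 24 hr compound exposure at 37 deg C, 5% CO2; cells seeded overnight at 1000/well in OPTI-MEM, 5% FBS.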
Nrf2 inh: Nrf2 qHTS screen for inhibitors. 360,000 tested, 2.1% active. Potency, µM (titrated, usually from 46 µM), without a hit: at the highest dose activity change, negative = inhibition, actives largely listed as inhibitors. A549 ARE-Fluc reporter, luciferase luminescence, 18-24 h; further: potency means the concentration at half of the fitted maximal effect; on the % scale 0 is the no-effect control and ±100 the full control effect; nearly all actives have a fitted effect of over 60% in size
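Two sequential reads on A549 ARE_Fluc cells exposed to compound for 18-24 h: a CellTiter-Fluor fluorescence read for viability, then a luciferase luminescence read for Nrf2/ARE activity.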
p53 reactivator: qHTS assay for re-activators of p53 using a Luc reporter | H1299 p53-A138V BP100-luciferase reporter, luminescence, 24 h | Potency, µM (titrated, usually from 92.2 µM), without a hit: top-dose activity change, positive = activation, actives largely listed as activators | 320,000 tested, 0.063% active; further: potency means the concentration at half of the fitted maximal effect; % of control where 0% means no effect; nearly all actives have a fitted effect of over 45% in size
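H1299 (p53-null), stable ts p53-A138V + BP100-Luc; 1000 cells/well, Opti-MEM/10% FBS; cpd 4 pt, 1:5; 24 h, 37 deg C, 5% CO2; detection reagent 10 min RT; luminescence.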
miR-21 reporter: qHTS Assay for Modulators of miRNAs and/orActivators of miR-21. HeLa miR-21 FLuc reporter, luciferase, 48 h. Potency, µM (top dose mostly 38.3 µM), for inactives: at the highest dose activity change, positive = activation, most hits filed as activators. AID 2288, 2010. 340,000 tested, under 10 active;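 further: % of control where 0% means no effect; miR-21 action dims this reporter so a rising signal means less miR-21 action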
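Using DMEM plus 10% FBS, HeLa miR-21-FLuc cells are incubated with test compounds (final up to about 40uM) for 48 hours; firefly luciferase signal is then imaged following reagent-mediated lysis.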
A549 tox: Nrf2 qHTS screen for inhibitors: counterscreen for cytotoxicity. A549 ARE-Fluc cells, CellTiter-Fluor viability, 18-24 h. Potency, µM (series often up to 46 µM), for the others: at the top dose activity change, negative = cytotoxicity, actives largely listed as inhibitors. 390,000 tested, 0.16% active. AID 504648, 2011; further: potency means the concentration at half of the fitted maximal effect; on the % scale 0 is the no-effect control and ±100 the full control effect
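A549 ARE-Fluc cells in 5% FBS OPTI-MEM, 5000 cells/well, rested 2 h then exposed to compounds in concentration-response for 18-24 h at 37 °C. Viability by CellTiter-Fluor fluorescence (Ex 405/Em 525) after 30 min; luciferase luminescence (BugLite, 15 min, RT) read afterwards.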
* = called active by the depositor; u = inconclusive; x = no result shown; ! = not confirmed by another sample; [ ] = another dose, or the depositor's remark. Unless noted, the call rests on the fitted dose curve; in most records, active means well fitted curve in the direction sought with a large enough effect; inconclusive means small, poorly fitted or top-dose-only effect, or another doubt; inactive means no such curve, though single readings can be large; an effect the other way counts as inactive or inconclusive.

SMILES	ClpP mod	Nrf2 ARE act	Nrf2 inh	p53 reactivator	miR-21 reporter	A549 tox
CCc1ccc(OCCNC(=O)c2ccccc2SCc2ccccc2)cc1	28.2µM*	-0.1%	u	6.5%	13.7%	-4.2%
Cc1cccc(N2CCN(CCCNC(=O)C3CCCN(c4ncnc5c4nc4n5CCCCC4)C3)CC2C)c1 (stereo not given)	x	0.1%	u	10.9%	29.0%	u
Cc1cc(CNC(=O)[C@]2(C(F)(F)F)C[C@H](CCC3CCCCC3)CCCO2)nn1C	x	x	0.2%	x	x	7.7%
Cc1cc(=O)n(Cc2ccccc2Cl)c2c1c(C)nn2-c1ccccc1	-16.3%	0.4%	u	x	-0.9%	7.1%
COc1ccc(C(=O)Nc2cccc(-c3ccc4nncn4n3)c2)cc1OC	x	2.5%	-16.1%	-3.5%	0.3%	-3.2%
Cc1cc(C)cc(NC(=O)c2cc(CN3CCCC3)on2)c1	-2.4%	4.2%	u	x	-66.1%	-16.2%
COc1ccc(/C=N\NC(=O)COc2ccc(C(C)(C)C)cc2)cc1Cn1nc(C)cc1C	-2.9%	13.8%	x	-2.2%	0.2%	14.6µM*
Cc1ccc(CNC(=O)c2c(O)nc3ccccn3c2=O)cc1	-2.7%	-1.2%	u	x	-5.4%	0.7%
COc1ccc(OC)c(NC(=O)CSC2=Nc3ccccc3C3=NC(CCC(=O)NCc4ccco4)C(=O)N23)c1 (stereo not given)	-0.1%	-0.8%	x	x	-5.9%	2.1%
CCCCCCc1cc2cc(S(=O)(=O)c3ccc(F)cc3)c(=O)oc2cc1O	28.2µM*	0.8%	-10.1%	-0.6%	-3.8%	-7.6%
COc1ccc(-c2cc3nc(C)cc(N4CC(C)CC(C)C4)n3n2)cc1 (stereo not given)	39.8µM*	0.3%	x	-3.8%	-5.1%	9.2%
Nc1c(C(=O)NCCc2ccccc2)sc2nc(N3CCOCC3)c3c(c12)CCCC3	x	-0.2%	u	21.8%	-6.1%	2.8%
Cc1cccc(NC(=O)COc2ccc(-c3nn(C)c(=O)c4ccccc34)cc2)c1	u	-2.7%	23.1µM*	1.3%	9.5%	u
Cc1ccc(Nc2nc(-c3ccc(S(=O)(=O)N4CCOCC4)cc3)cs2)cc1Cl	15.8µM*	0.0%	u	1.3%	-3.6%	8.5%
Cc1ccc2nc(N3CCN(Cc4nnnn4C4CCCC4)CC3)c(C#N)cc2c1	-9.2%	-0.7%	23.1µM*	-10.3%	-0.2%	0.9%
CCCCCn1c(Sc2nc3ccccc3s2)nc2c1c(=O)[nH]c(=O)n2C	2.1%	7.7%	16.4µM*	-5.3%	-9.3%	-9.9%
Cn1nc(-c2ccccc2F)c2cc(C(=O)NCCc3ccc(Cl)cc3)sc21	4.7%	-0.4%	u	x	19.7%	1.3%
Cc1cccc(CCn2c(=O)c3ccccc3n(CC(=O)Nc3ccccc3F)c2=O)c1	-2.6%	-1.0%	-6.6%	x	-5.0%	-3.7%
CCOC(=O)c1[nH]c2c(c1-c1ccccc1)C(=O)CC(c1ccc(OC)c(OC)c1)C2 (stereo not given)	-1.8%	0.5%	20.6µM*	-10.0%	1.7%	0.3%
C=CCC[C@@H](Cc1ccc(F)cc1)C(=O)OC[C@@H](NC(=O)[C@H](CC=C)CC(=O)N(CCO)Cc1ccccc1)c1ccccc1	1.1%	-0.1%	u	19.3%	x	u
COc1ccc(S(=O)(=O)Nc2ccc3ccccc3c2)cc1C	-0.2%	3.7%	20.6µM*	1.9%	-8.5%	-14.9%
CCC(c1nnnn1-c1c(C)cccc1C)N1CCN(c2ccccn2)CC1 (stereo not given)	-2.9%	0.8%	x	x	x	x
Nc1[nH]n(-c2ccccc2)c(=O)c1N=Nc1ccccc1[N+](=O)[O-]	-1.3%	5.9%	16.3%	15.2%	-56.1%	-6.8%
Nc1c(C(=O)NC2CC2)c2nc3ccccc3nc2n1-c1ccc2c(c1)OCO2	31.6µM*	4.3%	x	-18.9%	-1.1%	-10.7%
CCOC(=O)Cc1csc(NC(=O)/C=C/c2ccccc2Cl)n1	0.2%	u	u	3.9%	0.4%	-12.6%
Cc1ccc(-n2c3c(c(=O)[nH]c2=O)C(NC(=O)c2ccccc2F)(C(F)(F)F)C(=O)N3)cc1C (stereo not given)	-0.9%	-2.0%	-2.3%	x	4.8%	-2.4%

Source: PubChem BioAssay (National Center for Advancing Translational Sciences (NCATS))
